Our source for the Inhibition values is ChEMBL document CHEMBL1157539, “Thousands of chemical starting points for antimalarial lead identification” (Nature, 2010).

Structures are written as SMILES.

The test system of the experiment is Plasmodium falciparum. Description: GSK_TCMDC: Inhibition of Plasmodium falciparum Dd2 in whole red blood cells, using parasite LDH activity as an index of growth. Test compounds present at 2uM. It is filed as functional.
What is called Inhibition is the relative decrease from the control value, in per cent. The low end stands for a weak effect, the high end for a strong effect. The compound `CSc1cccc(NC(=O)c2cc3ccccc3oc2=O)c1` had an Inhibition of 75%.
The result for `COc1cc(CNCCC(C)C)ccc1OCc1cccc(COc2ccc(CNCCC(C)C)cc2OC)c1.Cl` reads 20%.
For `Cc1ccoc1C(=O)Nc1cccc(-c2cccc(-c3nc4ccccc4[nH]3)c2)c1` the value was 20%; for `CC1CN(S(=O)(=O)c2ccc(NC(=O)c3cc(-c4ccccc4O)n[nH]3)cc2)CC(C)O1` (stereo not given), 93%; for `COc1cccc(Nc2c(C(N)=O)cnc3ccc(-c4ccccc4)cc23)c1`, 99%.
For `CCCC(=O)c1cnc2cc(O)ccc2c1Nc1ccccc1C` the value was 93%; for `CNC(=O)c1ccccc1Nc1nc(Nc2cccnc2)ncc1C.Cl`, 90%; for `NC(=O)c1ccccc1OCC(=O)Nc1ccc(-c2cccc(-c3nc4cc(C(F)(F)F)ccc4[nH]3)c2)cc1`, 11%.
With `CC(c1cccc(Nc2nccc(-c3c(-c4cccc(NC(=O)c5c(F)cccc5F)c4)nn4ccccc34)n2)c1)S(C)(=O)=O` (stereo not given), the Inhibition worked out at 99%.
`Cc1ccc(Cn2ncc(NC3CCNCC3)c(Cl)c2=O)cc1NC(=O)Nc1ccc(-c2ccccc2)cc1.O=C(O)C(F)(F)F`: the Inhibition is given as 61%.
For `CCCCCCOc1ccc(C(=O)NCCCC2CCN(CCCCCNC(=O)C=Cc3ccc(Cl)c(Cl)c3)CC2)cc1` the value was 25%; for `O=S(=O)(Nc1ccc(CCN2CCCCC2CCN2CCCC2)cc1)c1cccc2cccnc12` (stereo not given), 0%; for `Cc1ccc(NC(=O)c2cccc(N3CCN(c4ccncc4)CC3)c2)cc1F.O=C(O)C(F)(F)F`, 72%.
For `COc1cccc(CNC(=O)c2cccc(-c3cccc(CN4CCC(N5CCCC5)CC4)c3)n2)c1.O=C(O)C(F)(F)F` the value was 76%; for `CCCCc1ccc(NC(=O)Nc2cccc(CCNCc3ccccc3)c2)cc1.O=C(O)C(F)(F)F`, 13%; for `CCCCCCP(=O)(COc1ccc(CCN(CC(O)COc2cccc3[nH]c(C(N)=O)cc23)CC(O)COc2cccc3[nH]c(C(N)=O)cc23)cc1)OCCCC` (stereo not given), 97%.
For `CCC(NCc1ccc(-c2cncc(C(=O)NCC(C)C)c2)cc1)c1ccccc1.O=C(O)C(F)(F)F` (stereo not given) the value was 8%.
`CN(C)CCNCc1ccc(-c2ccc(-c3nc4ccccc4[nH]3)s2)cc1.O=C(O)C(F)(F)F` showed an Inhibition of 100%.
`Clc1ccc(Nc2nc3ccc(Cl)cc3nc2Nc2ccc(Cl)cc2)cc1`: the Inhibition is listed as 99%.
For `CCCOc1cccc(C(=O)N[C@@H](Cc2ccccc2)[C@H](O)CNCc2cccc(OC)c2)c1` the value was 18%; for `CCCCNCc1ccc(-c2nc(CN(CCCn3ccnc3)C(=O)NC3CC3c3ccccc3)cs2)cc1.O=C(O)C(F)(F)F` (stereo not given), 34%; for `O=C(Nc1cc(F)cc(F)c1)N1CCOC(CCN2CCC(c3ccccc3)CC2)(c2ccc(Cl)c(Cl)c2)C1` (stereo not given), 69%.
`COc1ccc(C2=[N+]([O-])c3ccccc3C2=O)cc1`: the Inhibition turned out to be 61%.
For `COc1cc(CNCCCCCCNCc2cc(OC)c3ccccc3c2OC)c(OC)c2ccccc12.CS(=O)(=O)O` the value was 40%; for `COc1cc(NC(=O)c2sc(-c3ccc(Cl)cc3)cc2NC(=O)c2ccncc2)ccc1OCCN1CCCC1`, 100%; for `O=C(CC(c1ccccc1)c1ccccc1O)N1CCOCC1` (stereo not given), 5%.
For `Cl.O=C(Nc1ccccc1)c1cccc(Nc2nccc(Nc3ccc(Oc4ccccc4)cc3)n2)c1` the value was 11%; for `CN(C)c1ccc(C=CC(=O)NC(=O)c2ccccc2O)cc1`, 97%.
For `Cc1ccn2cc(-c3ccc(NC(=O)c4ccc(Br)o4)cc3)nc2c1` the value was 41%; for `COc1ccc2nccc([C@@H](O)CN3CCC(NCc4ccc5c(c4)NC(=O)CO5)CC3)c2c1.Cl`, 6%; for `CC(C)(CNC(=O)[C@H]1CCCN1)c1nc(-c2ccc(Cl)c(O)c2)c(-c2ccncc2)[nH]1.Cl`, 95%.
`Nc1c2c(nc3ccc(C(=O)Nc4ccccc4)cc13)CCCC2` returned an Inhibition of 78%.
For `Cc1cccc(Nc2nc(N)c3ccccc3n2)c1.Cl` the value was 49%; for `Cc1cc(CN2CCC(Nc3ncc(-c4ccsc4)c4nc(C(F)(F)F)ccc34)CC2)no1.Cl`, 67%.
For `CCN(CC)CCCCNc1cc(-c2[nH]c(C(C)(C)C)nc2-c2ccc3cc(OC)ccc3c2)ccn1.O=C(O)C(F)(F)F` the value was 76%; for `Fc1cccc(-c2ccc3c(c2)CC(NCc2c[nH]c4cnccc24)C3)c1` (stereo not given), 68%; for `CC(C)(C)OC(=O)C1CCCN(Cc2ccc(-c3cccc(-c4nc5ccccc5[nH]4)c3)cc2)C1.O=C(O)C(F)(F)F` (stereo not given), 27%.
The result for `O=C(Cc1cccc2ccccc12)N1CCc2cc3nccc(N4CCN5CCC[C@H]5C4)c3cc21` reads 99%.
Turning to `COc1cc2nc(N3CCC(CNC(=O)/C=C/c4ccccc4F)CC3)nc(N)c2cc1OC.Cl`, the Inhibition is on record as 88%.
The result for `COc1ccc2nccc([C@@H](O)CN3CCC(NCc4ccc5c(c4)N(C)C(=O)CO5)CC3)c2c1.O=C(O)C(=O)O` reads 95%.
